In PubChem BioAssay:
“And” between values parts separate entries of the source, which are not always exact repeats. Identical values can stand only once.

Assay: sensitizers of A549 cells to miR-34 induction, primary screen, imaging, A549 dox-inducible miR-34, nuclei and caspase counts (AID 1347080); note: test concentration not given here
Conditions: A549 miR-34 inducible, Hoechst nuclei count, 48 h; measured here: total cells without miR-34 induction

SMILES | cell count
CCOC(=O)O[C@]1(C(=O)COC(=O)CC)CC[C@H]2[C@@H]3CCC4=CC(=O)C=C[C@]4(C)[C@H]3[C@@H](O)C[C@@]21C | 7130
O=C(O)CCc1c[nH]c2ccccc12 | 9860
NC[C@H]1O[C@H](O[C@H]2[C@H](O)[C@@H](O[C@H]3O[C@H](CO)[C@@H](O)[C@H](N)[C@H]3O)[C@H](N)C[C@@H]2N)[C@H](O)[C@@H](O)[C@@H]1O | 9860
CCOc1nc2cccc(C(=O)OCc3oc(=O)oc3C)c2n1Cc1ccc(-c2ccccc2-c2noc(=O)[nH]2)cc1 | 8630
CCOC(=O)NCCCC(=O)NCCc1ccccc1 | 9150
CCn1ncc(NC(=O)Cn2cc(-c3ncnc4ccsc34)cn2)n1 | 9620
C[C@@]1(c2nc3c(C(N)=O)cccc3[nH]2)CCCN1 | 7270
C[C@]12CC[C@@H]3c4ccc(OS(=O)(=O)O)cc4CC[C@H]3[C@@H]1CCC2=O | 10300
CNc1nc(-c2cccc(OC)c2)ncc1F | 10000
O=C1CN(c2ncnc3sccc23)CCN1Cc1cccc(F)c1 | 5730
CC(C)(O/N=C(\C(=O)N[C@@H]1C(=O)N2C(C(=O)[O-])=C(C[n+]3ccccc3)CS[C@H]12)c1csc(N)n1)C(=O)O | 9990 and 10400
COC(=O)CN1CCN(C(=O)Nc2n[nH]c(-c3ccco3)n2)CC1=O | 10300
Cn1c(=O)c2c(nc(N3CCNCC3)n2Cc2ccccc2)n(C)c1=O | 9410
CO/N=C(\C(=O)N[C@@H]1C(=O)N2C(C(=O)O)=C(C[N+]3(C)CCCC3)CS[C@H]12)c1csc(N)n1 | 9720
